Screening data: PubChem, National Center for Advancing Translational Sciences (NCATS)
Sampled rows, rich in hits. Any-hit rate of the full collection: about 9.4%.
HPGD block: inhibitors of human 15-hydroxyprostaglandin dehydrogenase (HPGD) | P15428 | purified HPGD, NADH fluorescence kinetic, PGE2 substrate | Potency, µM, without a hit: at the highest dose activity change, negative = inhibition, most hits filed as inhibitors | 4.3% of 150,000 active; active means well fitted inhibition curve with a large enough effect, not every such curve was filed as active; inconclusive means small, poorly fitted or top-dose-only effect, or another doubt; inactive means no such curve, though single readings can be large or run the other way; further: potency means the concentration at half of the fitted maximal effect; on the % scale 0 is the no-effect control and ±100 the full control effect
Target sequence (P15428 whole entry, looked up): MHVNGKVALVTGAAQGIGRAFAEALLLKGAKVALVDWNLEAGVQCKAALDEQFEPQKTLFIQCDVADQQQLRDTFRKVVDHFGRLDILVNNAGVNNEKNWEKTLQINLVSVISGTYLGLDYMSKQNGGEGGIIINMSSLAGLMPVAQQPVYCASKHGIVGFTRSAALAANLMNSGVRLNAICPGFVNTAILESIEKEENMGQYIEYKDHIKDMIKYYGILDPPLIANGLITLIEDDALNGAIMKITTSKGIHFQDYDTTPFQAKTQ
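NADH formation kinetics: reaction with 30 uM PGE2 and 1 mM NAD+ (final), 20 nM enzyme, Tris-HCl pH 8 with Tween 20, after 15 min compound preincubation at room temperature. Fluorescence change, last versus first of five reads.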
ALDH1A1 block: blocks purified human ALDH1A1 activity | 7.3% of 220,000 active | P00352 | Purified ALDH1A1, NADH fluorescence, propionaldehyde substrate | Potency, µM (top dose mostly 75.3 µM), for inactives: at the top dose activity, negative = inhibition, actives largely listed as inhibitors; active means well fitted inhibition curve with a large enough effect, not every such curve was filed as active; inconclusive means small, poorly fitted or top-dose-only effect, or another doubt; inactive means no such curve, though single readings can be large or run the other way;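 further: potency means the concentration at half of the fitted maximal effect; plate controls were no enzyme wells and a reference inhibitor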
Target sequence (P00352 whole entry, looked up): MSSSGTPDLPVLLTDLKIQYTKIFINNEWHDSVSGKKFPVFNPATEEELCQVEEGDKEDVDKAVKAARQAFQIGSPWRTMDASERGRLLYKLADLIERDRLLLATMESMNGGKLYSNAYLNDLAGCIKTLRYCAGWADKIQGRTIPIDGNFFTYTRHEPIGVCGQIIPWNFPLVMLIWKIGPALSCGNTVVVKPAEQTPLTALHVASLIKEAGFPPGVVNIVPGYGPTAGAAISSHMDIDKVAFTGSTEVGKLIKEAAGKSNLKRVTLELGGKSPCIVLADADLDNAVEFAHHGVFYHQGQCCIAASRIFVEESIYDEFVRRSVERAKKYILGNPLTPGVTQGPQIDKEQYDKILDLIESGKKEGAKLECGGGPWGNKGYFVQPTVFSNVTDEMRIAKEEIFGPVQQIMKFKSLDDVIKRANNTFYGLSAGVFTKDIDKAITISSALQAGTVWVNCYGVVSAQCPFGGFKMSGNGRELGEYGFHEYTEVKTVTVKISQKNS
IMPase Li cell: IMPase inhibition in cells with lithium potentiation. AID 1457. CHO-M1 cells, IP1 TR-FRET (IP-One), carbachol + lithium. Potency, µM (titrated, usually from 59.4 µM), inactives show at the highest dose activity, negative = IMPase inhibition, most hits filed as inhibitors. 0.35% of 210,000 active;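 further: IP1 builds up when IMPase is blocked and the TR-FRET signal falls; potency means the concentration at half of the fitted maximal effect; plate controls were basal vehicle for no effect and high inhibitor control for full effect; nearly all actives have a fitted effect of over 50% in size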
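Lithium-sensitised IP1 accumulation assay; M1-expressing CHO cells treated 30 min at 37C with compound. Competitive antibody detection by time-resolved FRET followed a 10 min room-temperature lysis step.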
HTT cytoprotect: Huntington cell model cytoprotection by ATP luminescence; PC12 HTT-Q103 induced, cytoprotection, ATP luminescence, 40 h; 0.14% of 230,000 active; Potency, µM (top dose mostly 56.4 µM), inactives show cytoprotection (ATP increase), most hits filed as activators; AID 1471; further: potency means the concentration at half of the fitted maximal effect; % of control where 0% means no effect; nearly all actives have a fitted effect of over 45% in size
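Compounds added alongside 100 nM tebufenozide, which induces toxic Q103 huntingtin exon 1-GFP in stable PC12 cells; surviving cells quantified by luminescent ATP measurement. Medium: phenol red-free DMEM, 5% equine and 5% calf serum.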
IMPase inh: IMPase inhibition in cells. CHO-M1 cells, IP1 accumulation, HTRF TR-FRET ratio. inhibition (IP1 accumulation), % at 46.1 µM. P97697. 120,000 tested, under 10 active; active means well fitted curve in the direction sought with a large enough effect in the signal ratio, not every such curve was filed as active; inconclusive means small, poorly fitted or top-dose-only effect, or a change in a side signal; inactive means no such curve, though single readings can be large or run the other way; the % refers to the signal ratio;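 further: cells stimulated with carbachol in lithium chloride buffer; plate controls were DMSO basal wells for no effect and reference inhibitor wells for full effect; higher means more IMPase inhibition seen as more IP1 and lower FRET ratio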
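CHO-M1, 2000 cells/well, cultured 16–30 h; cpd up to 46 uM; carbachol (50 uM solution, stimulation buffer w/ 50 mM LiCl, pH 7.4), 30 min 37C; IP-One TR-FRET, 10 min RT; Ex 320/Em 665, 620; Hill-fit AC50.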
HttQ103 aggreg: reduces HttQ103-GFP aggregates in PC12 cells | PC12 HttQ103-GFP aggregates, Acumen cytometry, 40 h | Potency, µM (titrated, usually from 46.1 µM), inactives show at the highest dose activity change, negative = inhibition, usual class: inhibitors | 1.1% of 220,000 active; further: potency means the concentration at half of the fitted maximal effect; on the % scale 0 is the no-effect control and ±100 the full control effect; nearly all actives have a fitted effect of over 60% in size
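Quantitative HTS on tebufenozide-induced (100 nM) PC12 cells stably expressing polyQ103 Huntingtin exon 1–GFP. Reduction of bright GFP aggregates, detected by laser scanning cytometry after lysis, identified actives across the titration.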
Numbers without * were called inactive; u = inconclusive; x = no result shown; [ ] = remark or other dose. Unless noted, the call rests on the fitted dose curve; in most records, active means well fitted curve in the direction sought with a large enough effect; inconclusive means small, poorly fitted or top-dose-only effect, or another doubt; inactive means no such curve, though single readings can be large; an effect the other way counts as inactive or inconclusive.

SMILES	HPGD block	ALDH1A1 block	IMPase Li cell	HTT cytoprotect	IMPase inh	HttQ103 aggreg
CCCc1ccc(/C=C2\C(=O)c3ccccc3C(O)=C2C(=O)OCC)cc1	4.47µM*	u	33.7%[38.3 µM]	-10.5%[10 µM]	8.6	u
CC(O)CCC(=O)NNC(=S)Nc1ccccc1 (configuration not stated)	x	-4.6%	-0.1%	13.4%[10 µM]	x	3.4%[9.22 µM]
COC(=O)c1ccc(C(NC(=O)OCc2ccccc2)/C(I)=C/[C@@H](C)C(=O)NCc2ccc(OC)c(O)c2)cc1 (some centres not stated)	-6.3%	-6.6%	4.1%	1.4%	x	x
C/C=C/c1ccc(OC(C)[C@@H](O)c2ccc(O)c(OC)c2)c(OC)c1 (some centres not stated)	-19.6%	u	15.4%	u	x	x
CCOc1cc(C(=O)NC(=S)Nn2cnnc2)cc(OCC)c1OCC	x	11.2µM*	-1.4%	-27.8%	x	4.3%
Cc1cccc(NC(=O)c2sc3cccc(Cl)c3c2Cl)c1	x	x	x	x	1.2	x
CC(C)NS(=O)(=O)c1ccc(OCC(=O)N2CCN(c3cccc(Cl)c3)CC2)cc1	x	x	x	x	9.4	x
CC(C)CCNC(=O)C12CN(Cc3ccccc3)CC1C(c1ccc([N+](=O)[O-])cc1)=NO2 (configuration not stated)	-21.6%	2.82µM*	8.6%	-15.1%[10 µM]	5.0	3.0%
COc1ccc(NC(=O)CN2CCCN(S(=O)(=O)c3ccc(F)cc3)CC2)c(OC)c1	x	-15.7%	13.9%	-40.2%	x	0.0%
COC(=O)C1CC1C(NC(=O)[C@@H]1CCCN1)c1ccccc1 (some centres not stated)	-0.5%	-5.0%	-1.5%	u	x	x
COc1ccc2nc(SCC(=O)N(C)C3CCCCC3)c(C#N)cc2c1	u	25.1µM*	10.1%	-14.2%[10 µM]	-1.9	9.8%
O=C(CO/N=C/c1ccccc1OC(F)F)N1CCc2ccccc21	-10.4%	15.8µM*	3.8%	7.2%[10 µM]	x	9.9%
COc1ccc(Cc2nn3c(-c4ccccc4OC)nnc3s2)cc1	28.2µM*	11.2µM*	22.3%[38.3 µM]	-11.1%	0.2	u
Cc1cccc(NCC(=O)NNC(=S)Nc2ccccc2)c1	x	14.1µM*	1.9%	7.4%[10 µM]	x	12.3%[9.22 µM]
O=C(CSc1cccc[n+]1[O-])Nc1ccc(C(F)(F)F)cc1[N+](=O)[O-]	x	u	2.7%	19.2%[10 µM]	x	4.0%
O=C(NC(=S)Nc1ccccc1)c1ccc(Br)o1	x	-4.8%	4.1%	-45.6%	x	17.0%
C/C(=N\NC(=O)CSCc1ccccc1Cl)c1cc(O)ccc1O	x	u	8.9%	-35.3%[10 µM]	x	40.0%[9.22 µM]
Cc1ccc(NS(=O)(=O)c2cc(-c3n[nH]c(=O)c4ccccc34)ccc2C)cc1	20µM*	u	19.6%	x	x	u
COc1ccc(-c2nc3cnc(N(C)C)nc3n(Cc3ccc(F)cc3)c2=O)cc1	x	u	-10.8%	0.8%	x	x
COc1cccc(Cn2c(=O)c(-c3cccs3)nc3cnc(OCc4ccccc4)nc32)c1	x	u	-1.5%	-28.0%	x	x
Cn1c(=O)c([N+](=O)[O-])c(NCc2ccccc2)c2ccccc21	6.31µM*	15.8µM*	16.9%[38.3 µM]	-6.6%[10 µM]	-0.6	15.9%
CCOC(=O)CN1C(=O)N[C@H](c2ccc(Br)cc2)C(C(C)=O)=C1C	-23.4%	14.1µM*	6.7%	x	x	u
CCCCCOc1ccc(/C=C/C(=O)Nc2sc(C(C)=O)c(C)c2C(=O)OCC)cc1OC	x	x	x	x	-8.7	x
Cc1ccc(-n2c(SCCN)nnc2-c2cccc(C)c2)cc1	x	x	x	7.1%[10 µM]	x	-9.0%[9.22 µM]
CN(C)CCN1C(=O)C(O)=C(C(=O)c2cc3ccccc3o2)C1c1cccc(Br)c1 (configuration not stated)	-10.8%	-1.4%	11.2µM*	-5.8%	u	16.0%
SMILES	HPGD block	ALDH1A1 block	IMPase Li cell	HTT cytoprotect	IMPase inh	HttQ103 aggreg
CCCCc1cc(=O)oc2cc(C)c(CN3CCCC3)c(O)c12	-16.9%	22.4µM*	13.2%[38.3 µM]	8.4%[10 µM]	-0.5	1.4%
NC(=O)c1ccc(-n2nnnc2SCc2ccccc2)cc1	-17.1%	5.1%	15.0%[38.3 µM]	1.8%	-0.9	19.4%
COC(=O)c1ccc(C(NC(=O)OCc2ccccc2)/C(C)=C/[C@@H](C)C(=O)NCc2nn(-c3ccccc3)nc2C)cc1 (some centres not stated)	-16.9%	u	11.7%	3.7%	x	x
COc1ccc2nc(SCC(=O)N3CCCCC3)c(C#N)cc2c1	x	u	-2.6%	15.2%[10 µM]	x	13.1%[9.22 µM]
O=C(Cc1cn2ccsc2n1)NCc1ccccc1	u	u	1.8%[38.3 µM]	-12.3%[10 µM]	-5.5	11.0%
O=C1CN(C(=O)CNCc2ccc(Cl)cc2)c2ccccc2N1	x	12.6µM*	x	-8.2%[10 µM]	x	-6.0%[9.22 µM]
CCOC(=O)CC(NC(=O)Cn1nnc(-c2ccccc2F)n1)c1ccccc1Cl (configuration not stated)	x	-0.7%	12.0%	x	x	21.6%
N#Cc1ccc(C(=O)CSc2nnc(-c3ccc(C(F)(F)F)cn3)s2)cc1	x	35.5µM*	x	9.3%[10 µM]	x	11.3%[9.22 µM]
S=C(Nc1ccccc1)N1CCn2c1nc1ccccc12	15.8µM*	-9.0%	-7.1%[38.3 µM]	-16.7%	7.7	9.5%
COC(=O)CCC(NC(=O)OCc1ccccc1)C(=O)NC(CC(C)C)C(=O)OC (configuration not stated)	-7.0%	4.4%	-8.0%[38.3 µM]	-33.0%	1.3	3.4%
CCOc1nc(NCc2ccco2)nc(Nc2ccc(OC)cc2)n1	-12.9%	20µM*	44.6%[38.3 µM]	-29.5%[10 µM]	5.1	-28.7%
Oc1ccc(Br)cc1-c1cc(-c2ccccc2)n[nH]1	25.1µM*	3.5%	17.8%	2.4%[10 µM]	8.6	-4.2%
Cc1ccc(-c2cc(-c3cccc(F)c3)n[nH]2)c(O)c1	-17.4%	12.1%	34.0%[38.3 µM]	-16.8%	7.4	0.1%
O=C(c1ccncc1)N1CCC2(CC1)CCN(c1ccncc1)CC2	-2.8%	-3.8%	28.2%	u	x	x
CCCN(Cc1cc2cccc(C)c2[nH]c1=O)C(=O)c1cccc(OC)c1	x	x	x	-15.7%[0.074 µM]	x	x
CCNC(=S)N1CCN(C(c2ccccc2)c2ccccc2)CC1	-13.3%	3.16µM*	38.8%[38.3 µM]	-30.1%[10 µM]	-3.0[1.84 µM]	u
Cc1c(NC2=C(Cl)C(=O)N(c3ccccc3Cl)C2=O)c(=O)n(-c2ccccc2)n1C	-7.6%	35.5µM*	-7.3%	x	x	-8.7%
CC1CCN(C(=S)c2ccc(O)cc2)CC1	31.6µM*	u	-10.3%[38.3 µM]	-8.0%	3.9	-16.3%
